POLK inh = inhibitors of human DNA polymerase kappa; Potency, µM (highest dose often 107 µM), for inactives: top-dose activity, negative = inhibition, hits mostly inhibitors; AID 588579; purified Pol kappa, fluorescent DNA synthesis assay, 10 min; Q9UBT6; hit rate 0.53% among 400,000; also: potency is read from the fitted curve at half-maximal effect; % is scaled to controls: 0 for no effect and ±100 for the full control effect
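10 nM Pol kappa preincubated 15 min at room temperature with compounds, then reaction started with substrate at 50 nM final. Fluorescence read kinetically at 0 and 10 min; buffer-only wells served as negative control.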
Pol iota inh = blocks human DNA polymerase iota activity; Q9UNA4; AID 588590; hit rate 1% among 390,000; Pol iota fluorescent replication assay, 10 min; Potency, µM (series often up to 115 µM), without a hit: at the top dose activity, negative = inhibition, most hits filed as inhibitors; also: potency is read from the fitted curve at half-maximal effect
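Pol iota at 10 nM preincubated 15 min with compounds at room temperature; reaction started with fluorescent substrate, 50 nM final. Fluorescence read kinetically at 0 and 10 min; buffer-only wells as negative control.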
Pol beta inh = DNA polymerase beta (human) inhibition; Pol beta primer extension/strand displacement, fluorescence kinetic; Potency, µM (highest dose often 114 µM), inactives show top-dose activity change, negative = inhibition, actives largely listed as inhibitors; P06746; hit rate 1.3% among 340,000; also: potency is read from the fitted curve at half-maximal effect; % is scaled to controls: 0 for no effect and ±100 for the full control effect
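Kinetic readout of DNA synthesis with strand displacement by Pol beta. Compound and 10 nM enzyme sit 15 min at room temperature; 50 nM substrate starts the reaction, read immediately and at 10 min.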
PI5P4K alpha inh = PI5P4K alpha (human) kinase inhibition; hit rate 1.2% among 330,000; P48426; PI5P4Kalpha enzyme, ADP-Glo luminescence, 60 min; stronger effect = lower value; max response, %; active = max response of -50% or lower; inconclusive = between -30% and -50%; inactive = -30% or higher; also: value at the top dose of about 77 µM; % is scaled to controls: 0 for no effect and ±100 for the full control effect
Target sequence (P48426 whole entry, looked up): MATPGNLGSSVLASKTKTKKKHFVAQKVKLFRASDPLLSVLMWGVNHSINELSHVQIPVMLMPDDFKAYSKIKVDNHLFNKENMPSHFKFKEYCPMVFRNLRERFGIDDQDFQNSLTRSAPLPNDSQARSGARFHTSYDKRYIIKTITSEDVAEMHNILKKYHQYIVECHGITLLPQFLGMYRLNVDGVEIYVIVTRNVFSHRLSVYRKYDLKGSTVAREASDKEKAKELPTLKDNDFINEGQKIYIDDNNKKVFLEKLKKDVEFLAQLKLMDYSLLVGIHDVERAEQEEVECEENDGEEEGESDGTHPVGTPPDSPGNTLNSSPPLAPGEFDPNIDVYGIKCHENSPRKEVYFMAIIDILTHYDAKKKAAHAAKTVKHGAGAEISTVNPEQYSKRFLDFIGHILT
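Controls without substrate or without enzyme flank wells where PI5P4Kalpha converts substrate using 5 microM ATP (final). Incubation lasts 60 minutes at room temperature; ADP formed is read by ADP-Glo luminescence.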
WRN helicase inh = blocks human WRN helicase; WRN helicase unwinding, fluorescent forked duplex, kinetic; hit rate 0.46% among 360,000; Potency, µM (doses to about 114 µM), inactives show at the highest dose activity change, negative = inhibition, usual class: inhibitors; Q14191; AID 651768; also: potency is read from the fitted curve at half-maximal effect; % is scaled to controls: 0 for no effect and ±100 for the full control effect; nearly all actives have a fitted effect of over 55% in size
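Primary qHTS, 1536-well format. 20 nM WRN + compound, 15 min RT; start with 100 nM forked fluorophore/quencher duplex, 2 mM ATP (final); kinetic read ex 525/em 598 nm.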
Pol eta inh = inhibitors of human DNA polymerase eta | hit rate 1.2% among 390,000 | AID 588591 | Potency, µM (top dose mostly 114 µM), for inactives: at the top dose activity change, negative = inhibition, most hits filed as inhibitors | Q9Y253 | recombinant Pol eta, fluorescent DNA replication assay; also: potency is read from the fitted curve at half-maximal effect; % is scaled to controls: 0 for no effect and ±100 for the full control effect
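Pol eta (10 nM) was preincubated with compounds for 15 min at room temperature, after which fluorescent replication substrate (50 nM final) was added to start the reaction. Fluorescence was read kinetically at 0 and 10 min.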
* marks the source's active call; other numbers are inactive results; ? = inconclusive; . = not tested or not shown; [ ] = another dose, or the depositor's remark. Shown are actives, neighbours in structure and some others; about 2.8% of the full set was active somewhere. Unless noted, calls follow the shape of the dose curve; as a rule, active = well fitted curve in the direction sought with a large enough effect; inconclusive = small, poorly fitted or top-dose-only effect, or another doubt; inactive = no such curve, though single readings can be large; an effect the other way counts as inactive or inconclusive.

SMILES | POLK inh | Pol iota inh | Pol beta inh | PI5P4K alpha inh | WRN helicase inh | Pol eta inh
O=C(CSC1=Nc2ccccc2N=C(c2ccc(F)cc2)C1)NCc1ccccc1 | -14%[60.1 µM] | 6% | -5% | . | . | -17%
CCOc1ccc(NS(=O)(=O)c2ccc(NC(=O)N3CCCC3)cc2)cc1 | -6%[60.1 µM] | -6% | 14% | . | . | 4%
COc1ccc(CC(=O)Nc2ccc(-c3nc4ccccc4s3)cc2Cl)cc1OC | -5%[60.1 µM] | -4% | -15% | . | . | -22%
COc1ccc(NC(=O)Cn2nnc(C(=O)NCCc3ccccc3)c2N)cc1 | -34% | 35µM* | 25µM* | 4 | -18% | -26%
Cc1ccc2c(c1)c1c(c(=O)n(-c3cccc(Cl)c3)c(=O)n1CC(=O)c1ccc(Cl)cc1)n2C | 1% | 79µM* | 17% | . | . | -14%
CCOc1ccc(C2CC(=O)Nc3c2c(=O)[nH]c2ncnn32)cc1 (stereo not given) | -16% | 13% | 7% | . | . | -2%
CCO/C(C)=C1/SC(=S)NC1=O | -23% | 114% | -24% | -63* | ? | -3%
O=C1N(Cc2ccccc2)CC2(Br)COCOC12O (stereo not given) | -8% | -4% | . | -62* | 18µM* | 2%
COc1ccc(O)c(C(=O)C2c3ccccc3C(=O)N2c2ccc(C)cc2)c1 (stereo not given) | -17% | 8% | -9% | -4 | 50µM* | -13%
COc1ccc(CNC(=O)COC(=O)c2cc(-c3ccco3)nc3ccccc23)cc1 | . | . | 7.1µM* | . | . | .
COc1ccc(-c2onc3ccc(C(=O)/C=C/N(C)C)cc23)cc1 | ? | ? | ? | -78* | -32% | ?
O=C(N/N=C\C=C\c1ccc([N+](=O)[O-])o1)c1cccs1 | 79µM* | 5µM* | 32µM* | ? | -8%[11.6 µM] | 50µM*
O=c1cc(O)c2c(=O)n(-c3ccccc3)c3ccccc3c2o1 | -26% | 6% | 22µM* | -7 | -14% | ?
Cc1ccc(-n2ncc(C(=O)NCc3ccccn3)c2C2CCN(C(=O)OC(C)(C)C)CC2)cc1C | -13% | -3% | -13% | . | . | -9%
CCc1ccc(C(=O)c2cn(CC(=O)Nc3cccc(OC)c3)c3cc4c(cc3c2=O)OCO4)cc1 | -8% | 31% | 21% | . | . | -11%
COc1ccc(C(=O)COC(=O)CCN2C(=O)C3CC=CCC3C2=O)c(OC)c1 (stereo not given) | -12% | 40µM* | . | ? | 4%[11.6 µM] | ?
O=C(O)CCc1ccc(-c2ccc(Cl)cc2)o1 | ? | ? | -2% | . | -18% | 0%
Cc1ccnc(N/C=C(\C#N)c2nc(-c3cccc(Br)c3)cs2)c1 | -4% | ? | 35µM* | . | -25% | -21%
Cc1cc(N2C(=O)C(O)=C(C(=O)c3cc4ccccc4o3)C2c2cccc(Br)c2)no1 (stereo not given) | -2% | 12% | ? | -53* | -6% | -19%
COc1ccc2cc(-c3nnc(Nc4ccccc4)s3)c(=O)oc2c1 | -17%[60.1 µM] | 11% | 2% | . | . | -3%
N#Cc1c(-c2ccccc2)[nH]c(=S)[nH]c1=O | -4% | 0% | -9% | -62* | -6% | 3%
Oc1ccc(/C=N/NC(=S)Nc2cccnc2)cc1O | ? | 3.5µM* | ? | -6 | -29% | ?
C/C(=N\NC(=O)c1ccc(NS(=O)(=O)c2cccs2)cc1)c1ccc(O)cc1O | -18% | 52% | 37% | -96* | ? | -12%
Cc1ccc(-c2[nH]nc3c2C(c2cccnc2)C(C#N)=C(N)O3)cc1 (stereo not given) | -16% | 8% | 21% | . | 0% | -14%
CCOc1ccc(C2C(=O)N(C3CCCCCC3)CC(=O)N2CCc2ccc(OC)c(OC)c2)cc1OC (stereo not given) | -13%[60.1 µM] | 9% | 1% | . | . | -8%
SMILES | POLK inh | Pol iota inh | Pol beta inh | PI5P4K alpha inh | WRN helicase inh | Pol eta inh
CCCCOc1ccc(C(=O)N/N=C/c2ccc(OCCN3CCCCC3)c(OC)c2)cc1 | ? | ? | 16µM* | 11 | -2%[11.6 µM] | ?
Cc1cccc(-c2nc(C)c(CCNC(=O)C(=O)Nc3cccc(Cl)c3C)s2)c1 | -6%[60.1 µM] | 38% | 0% | . | . | -15%
CC(=O)N1CCN(c2ccc(NCc3ccc(C)s3)cc2)CC1 | -5% | 50µM* | 4% | 0 | 8% | -16%
Cn1ncc(S(=O)(=O)Cc2ccccc2)c(Br)c1=O | -10%[60.1 µM] | . | . | . | . | .
O=C(CSc1nnnn1-c1ccccc1)Nc1ncc(Cc2ccccc2Cl)s1 | -7% | 61% | 18% | -1 | -1% | -20%
CCOc1cc(CNC(=O)CSc2n[nH]c(-c3ccccc3)n2)cc(OCC)c1OCC | -11%[60.1 µM] | -7% | 0% | . | . | -11%
Cc1cccc(N=C2NC(=O)/C(=C\c3cccs3)S2)c1 | -6% | -18% | 8% | -19 | -10% | ?
O=C(Cn1c(=O)oc2ccccc21)Nc1n[nH]c(=S)s1 | -38% | 27% | -10% | -79* | -6% | -14%
c1ccc(-n2nnc3ccccc32)cc1 | 19% | 30% | 6% | -1 | 10% | -5%
CCOC(=O)Cc1csc(N/N=C/c2cccc([N+](=O)[O-])c2)n1 | -7% | 34% | -5% | 5 | -34% | 9%
O=C(C[n+]1cccc2cccc(O)c21)c1ccc(Cl)cc1 | 8% | 43% | . | . | . | .
C[N+]1(CC(=O)c2ccc(F)cc2)CCc2ccccc2C1 (stereo not given) | -6% | 8% | . | . | . | .
C(=C\c1ccco1)/c1ccc2ccccc2n1 | ? | ? | 10µM* | -30 | -10% | -21%
N#C/C(=C/c1ccc(OC(=O)c2ccc(Br)s2)cc1)c1nc2ccccc2[nH]1 | -28% | 59% | . | -23 | -3% | -8%
O=C(/C=C/c1ccccc1)Nc1cc(NC(=O)/C=C/c2ccccc2)cc(C(=O)O)c1 | -3% | 12% | -22% | -56* | -7%[11.6 µM] | 50µM*
COc1ccc(Cl)c(Cn2c(NCc3ccco3)nc3c2c(=O)n(C)c(=O)n3C)c1 | ? | ? | 14µM* | ? | ? | ?
O=C(Nc1ccc(C2=NCCN2)cc1)c1ccc(Cl)c(C(=O)Nc2ccc(C3=NCCN3)cc2)c1 | . | . | 50µM* | . | . | .
O=C(CSc1nnc(SCC(=O)c2ccco2)s1)c1ccco1 | ? | ? | 32µM* | -62* | ? | 16µM*
O=S(=O)(c1ccc(Br)cc1Cl)N1CCN(CCO)CC1 | 10% | 19% | -11% | 0 | 7% | -7%
CCn1c(=O)c(C(=O)Nc2ccc(C(C)=O)cc2)nc2ccccc21 | -24% | 45% | -3% | . | . | -28%
O=C(CC1SC(=O)N(c2ccccc2)C1=O)Nc1ccc(Cl)cc1 (stereo not given) | -19% | 58% | -12% | -9 | 25µM* | 5%
CCC(NC(=O)Nc1ccc(O)cc1)(C(F)(F)F)C(F)(F)F | -23% | 18µM* | 12% | -2 | -1% | -16%
